This is a sample that favours compounds with a hit; in the whole collection about 6.2% have one here.
SUMO Mot1 rescue – SUMOylation pathway inhibition by Mot1-301 growth rescue | S. cerevisiae Mot1-301 growth rescue, ATP luminescence, 38.5C; percent above DMSO median, 100 means doubled | growth rescue, % at 18.8 µM | 1% of 320,000 active | AID 2716;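 active = every valid replicate shows activation above 250% relative to neutral control wells; inactive = the rest, any valid replicate at or below 250%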;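 also: OY570 slx delta 5 strain wells were the positive control but not used for scaling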
AI-2 QS modul – modulates the Vibrio harveyi AI-2 quorum sensing system; Vibrio harveyi JMH597 AI-2 luminescence/OD600 ratio, 9 h; hits give low values; strain lacks LuxN and CqsS sensors; 0 = neutral-control median; activity change, % at 7.5 µM; 0.4% of 300,000 active; AID 2094; in the data active = activity change below about -75%, passing the limit was not always enough;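 also: luminescence divided by OD600 gain over 9 h not by final OD600 alone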
NTR1 ag – agonists of human neurotensin receptor NTR1; NTR1-U2OS beta-arrestin-GFP spot imaging, agonist mode; activation, % at 20 µM; P30989; 0.17% of 330,000 active;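 active = activation at or above 40% of the spot to cytoplasm intensity ratio, with at least 20 cells analyzed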;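 also: 0% = DMSO without peptide and 100% = 100 nM NTR1 peptide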
Target sequence (P30989 whole entry, looked up): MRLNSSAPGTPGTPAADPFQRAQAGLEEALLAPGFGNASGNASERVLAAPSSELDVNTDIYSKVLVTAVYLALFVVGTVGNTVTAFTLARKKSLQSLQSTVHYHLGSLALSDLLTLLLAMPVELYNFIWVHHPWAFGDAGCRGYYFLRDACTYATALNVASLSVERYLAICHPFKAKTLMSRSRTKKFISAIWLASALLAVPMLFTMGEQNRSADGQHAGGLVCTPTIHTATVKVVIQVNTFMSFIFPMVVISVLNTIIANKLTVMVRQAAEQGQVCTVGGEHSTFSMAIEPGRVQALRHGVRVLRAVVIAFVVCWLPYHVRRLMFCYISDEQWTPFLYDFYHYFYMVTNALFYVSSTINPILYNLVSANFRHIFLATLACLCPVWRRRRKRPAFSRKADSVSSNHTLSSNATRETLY
H9c2 protect – protects H9c2 cardiomyocytes from peroxide injury | AID 588492 | protection from H2O2 cell death, % at 20 µM | 0.63% of 360,000 active | H2O2 injury protection, ATPLite, 2 h;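 active = compounds giving at least 50% protection of heart cells from peroxide-induced death in the single-dose screen, raw or plate-pattern-corrected value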;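 also: 0% = DMSO wells with peroxide and 100% = DMSO wells without peroxide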
AHR act – activates the human aryl hydrocarbon receptor. P35869. AHR-responsive luciferase reporter cells, luminescence. activation, % at 5 µM. 2.5% of 320,000 active. AID 2796; in the data active = activation above about 47%;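 also: 0% = vehicle wells and 100% = reference agonist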
NR3A LBD binder – NR3A (human) ligand-binding domain modulation; NR3A LBD differential scanning fluorimetry, Tm shift; 0% = protein alone, 100% = glycine-bound protein; 2.5% of 340,000 active; Tm shift relative to glycine control, % at 25 µM;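 active = melting temperature shift of at least 10% of the positive control shift, at one fixed dose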
Mot1 SUMO dose – inhibits SUMO pathway, affecting Mot1-301 yeast growth. shares compounds with SUMO Mot1 rescue. S. cerevisiae Mot1-301 galactose growth, ATP luminescence, 24 h; -100 = growth of slx-deleted rescue strain. growth activity, percent, % at 42 µM. 2,300 tested, under 10 active. AID 493004;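 active = Signal drops as the depositor expects, and the fitted half-maximal dose is no more than ten times the top valid tested dose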;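 also: more negative values mean stronger growth rescue toward the control strain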
Starred values were filed as active, the others as inactive; nt = not tested or not shown; + = active, no number; ! = not active in a repeat; [ ] = remark or other dose.

SMILES | SUMO Mot1 rescue | AI-2 QS modul | NTR1 ag | H9c2 protect | AHR act | NR3A LBD binder | Mot1 SUMO dose
CCCCCC(=O)Nc1nnn(CCC)n1 | + | 22.2 | 0.4 | 2.3 | -0.6 | 0.6 | 0.6
COc1ccc2c(Cl)c(C(=O)NN3CCN(C)CC3)sc2c1 | 586.7* | 30.5 | 0.7 | 6.4 | 2.4 | -2.7 | -0.8
Cc1ccc(NC(=O)CSCC(=O)Nc2ccccc2N2CCCC2)cc1 | 421.0* | 9.0 | 0.3 | -3.8 | 19.6 | nt | -0.3
COc1ccc(/C=N/NC(=O)c2cccnc2)cc1CN1CCc2cc(OC)c(OC)cc2C1C (stereo not given) | -4.6 | 42.9 | 0.6 | 28.6 | 3.9 | 0.0 | nt
Cn1nc(C(=O)NNC(=O)c2cccc(Cl)c2)ccc1=O | 20.4 | nt | -0.6 | 6.1 | -1.9 | 3.1 | nt
CCOC(=O)COn1c(-n2nc(C)cc2C)nc2ccccc2c1=O | 2.5 | 5.7 | -0.1 | 5.8 | 1.6 | -1.1 | nt
CC1(C)CC(=O)C2=C(C1)OC(N)=C(C#N)C21C(=O)N(CN2CCOCC2)c2ccccc21 (stereo not given) | 456.8* | 4.9 | -2.4 | -3.3 | 11.4 | -1.5 | 0.3
Cc1ccc(N(CC(=O)Nc2cccc(C)c2)S(=O)(=O)c2cccc3nonc23)cc1 | 615.9* | 16.6 | -2.1 | -6.4 | 18.6 | -5.0 | 0.5[21 µM]
Nc1nnnn1CC(=O)N/N=C/c1cccs1 | 626.9* | 15.1 | 1.5 | 4.2 | -1.2 | 0.3 | 0.1
CCc1ccccc1NC(=S)NNC(=O)c1ccccc1Cl | + | 25.6 | 0.5 | -0.8 | 0.0 | -1.1 | 0.3
CC(=O)N(C)c1ccc(N2CCOCC2)c2c1C(=O)c1ccccc1C2=O | 455.9* | 11.7 | 1.4 | 4.5 | 2.2 | 1.1 | 1.4
O=C(CCN1C(=O)C2C3CCC(C3)C2C1=O)OCC(=O)c1ccc(Cl)cc1 (stereo not given) | -0.7 | 20.7 | -0.6 | 6.1 | nt | 0.6 | nt
COc1ccc(C(CNc2ccc(S(C)(=O)=O)cc2[N+](=O)[O-])N(C)C)cc1OC (stereo not given) | 2.1 | 17.9 | -0.6 | -1.5 | -1.7 | -1.4 | nt
Cc1nn(C)cc1S(=O)(=O)Nc1ncccn1 | 598.1* | 21.9 | -1.2 | 2.1 | 0.3 | 1.1 | 0.1
Cc1cc(C)cc(OCC(=O)Nc2nc(-c3ccccn3)cs2)c1 | nt | nt | 2.3 | 40.6 | nt | 3.6 | nt
O=c1[nH][nH]c(C(F)(F)F)c1C=NCc1cccs1 | + | 18.8 | -1.0 | 3.9 | 6.3 | 0.0 | 0.2
CCCCN1C(=O)C(CC(=O)NCc2cccc3ccccc23)CC(C(=O)N(C)C)=C1C (stereo not given) | nt | nt | nt | -0.8 | nt | nt | nt
Cn1c(=O)c2c(ncn2CC(=O)N2CCCCCC2)n(C)c1=O | + | 0.9 | 0.4 | -20.0 | 0.0 | -1.6 | -0.1
CC(C)NC(=O)COc1ccc(S(=O)(=O)N(C)Cc2ccccc2)cc1 | 362.8* | -7.8 | 1.6 | -0.9 | 3.3 | -0.7 | -0.8
COc1cc(NC(=O)c2ccc(F)cc2)ccc1NC(=O)c1cc2ccccc2o1 | -0.5 | 5.0 | -1.1 | -2.6 | -0.6 | 3.6 | nt
COc1ccc(OC)c(N(CC(=O)Nc2ccc3c(c2)OCO3)S(=O)(=O)c2ccccc2)c1 | -28.6 | -5.2 | -1.1 | 7.0 | 32.0 | 0.8 | nt
Cc1ccc(CNC(=O)c2ccc(N3CCC4(CC3)CC(c3ccccc3)=NO4)c(NC(=O)c3cccc(C)c3)c2)cc1 | 947.3* | 17.0 | -0.2 | 0.8 | 2.4 | 0.8 | 0.1
COc1ccc(NC(=S)Nc2ccccc2OC)c(OC)c1 | 475.7* | 20.6 | 2.5 | -4.0 | 4.6 | -0.5 | -0.5
O=C(Nc1ccc2ccccc2c1)N1CCCN(CCOc2ccccc2)CC1 | 424.5* | 6.0 | 2.1 | -0.3 | 4.2 | -1.4 | 0.2
OC1=C(O)c2nc3cc(F)ccc3nc21 | -1.1 | nt | 0.5 | 1.0 | 14.2 | 1.0 | nt
SMILES | SUMO Mot1 rescue | AI-2 QS modul | NTR1 ag | H9c2 protect | AHR act | NR3A LBD binder | Mot1 SUMO dose
N/C(=N\N=C\c1ccc(O)cc1)c1nonc1N | 488.0* | 13.4 | -0.5 | -6.3 | 0.8 | -4.1 | -0.8
CN1CCN(CC(=O)N2c3ccccc3C(=O)Nc3cccnc32)CC1 | + | 2.7 | -1.0 | nt | -1.6 | nt | 0.1
NC(=O)CSc1nnc(COc2ccc3ccccc3c2)o1 | 10.5 | 5.5 | -0.8 | 2.6 | nt | 3.2 | nt
COCCNC(=O)C(=O)N/N=C(\C)CC(=O)Nc1cccc(C(F)(F)F)c1 | 444.9* | -6.5 | -1.5 | 12.4 | 8.8 | -1.9 | 0.2
CCOC(=O)C1CCN(Cc2ccc(OCc3ccccc3)cc2)CC1 | 554.9* | 17.6 | 1.8 | -1.7 | -1.5 | 4.2 | -0.9
NNC(=O)c1ccc(Cn2cc(Br)cn2)o1 | -2.9 | 27.9 | -1.0 | -0.5 | 31.5 | -1.4 | nt
COc1ccc(NC(=O)c2ccc(-c3csc(C)n3)cc2)cc1 | 795.7* | 32.6 | -0.1 | -13.2 | -1.2 | 1.7 | -0.4
CCOC(=O)CNC(=O)c1cccnc1 | + | 15.7 | -0.7 | 18.8 | -1.1 | 0.7 | -0.1
COc1ccc(-c2[nH]ncc2CNCCn2cccn2)c(F)c1 | + | 4.6 | -0.4 | 10.9 | 1.6 | -2.3 | -0.2
Cc1cc(N2CCN(C)CC2)nc2ccc(NC(=S)N3CCC4(CC3)OCCO4)cc12 | + | -2.1 | -0.5 | -3.0 | 2.8 | -0.4 | 0.0
COCCN(C(=O)c1csnn1)C(C(=O)NC1CCCCC1)c1ccccc1 (stereo not given) | 441.1* | 25.9 | -0.3 | 1.3 | -0.2 | 1.1 | 0.6
COc1ccc(S(=O)(=O)N2CCCC2CNC(=O)C(=O)NC2CCCC2)cc1 (stereo not given) | nt | nt | nt | 2.2 | nt | nt | nt
Oc1ccc(C2=CSC3=NCCN23)cc1O | 717.6* | -1.3 | 1.0 | 15.6 | 0.8 | 0.5 | 0.3
COc1ccc(NC(=O)CN(C)C(=O)c2oc3c(ccc4ccccc43)c2C)cc1 | 2.1 | nt | 1.5 | -3.7 | 27.2 | -10.2 | nt
CCN(CC(=O)NCc1cccs1)C(=O)/C=C/c1cccc(Cl)c1Cl | -4.2 | 7.2 | 1.1 | -8.3 | -4.3 | -1.0 | nt
CCOc1ccc(-c2nnc(SCC(=O)Nc3ccc4c(c3)c3ccccc3n4CC)n2N)cc1 | 17.0 | -0.8 | 21.5 | -18.6 | 11.3 | -1.7 | nt
Cc1ccc(C(=O)/C=C/c2ccc(-c3ccccc3[N+](=O)[O-])o2)cc1 | 490.6* | -2.1 | 4.6 | -14.4 | 35.3 | -1.8 | -0.7
CCCSc1nc(=O)n2cccc(C)c2n1 | 625.8* | 4.7 | 5.8 | -0.3 | 3.0 | -1.1 | 1.3
COc1cc(CN2CCC(n3nccc3NC(=O)C3CC3)CC2)cc(OC)c1 | 25.0 | 3.9 | -1.0 | -0.7 | 0.4 | 0.4 | nt
